Assay outcomes from PubChem BioAssay.
Shiga inhibitor = inhibitors of Shiga toxin in Vero cells; 9.2% of 290,000 active; AID 2315; Vero cells, Shiga toxin protein synthesis inhibition reporter; inhibition, % at 38.7 µM; in the data active = inhibition mostly above about 28%, no sharp cut-off; inactive = mostly below about 43%; also: 0% is about no effect
Pf growth 96h = inhibits malaria parasite growth, 96 h. AID 504834. P. falciparum luciferase reporter growth, 96 h. 6.9% of 320,000 active. Potency, µM (doses to about 28.7 µM), for inactives: at the top dose activity change, negative = inhibition, usual class: inhibitors; also: potency is read from the fitted curve at half-maximal effect; % is scaled to controls: 0 for no effect and ±100 for the full control effect
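Luminescence readout: decreased luciferase signal marks inhibited growth of reporter-expressing P. falciparum in infected red cells (2% hematocrit, 0.05% parasitemia final), exposed to compound two generations (96 h, 37 C, 5% CO2).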
CHX counter = counter-screen for Shiga toxin inhibitors: cycloheximide protein synthesis inhibition | max response, % | 12% of 300,000 active | cell reporter, cycloheximide protein synthesis inhibition counterscreen | AID 2314; in the data active = max response mostly above about 13%, no sharp cut-off; inactive = mostly below about 14%; also: read at 38.3 µM for the half of the compounds with a filed dose; 0% is about no effect
Pf growth 48h = P. falciparum growth inhibition at 48 hours (one generation); P. falciparum luciferase growth in erythrocytes, 48 h; Potency, µM (series often up to 28.7 µM), for the others: at the highest dose activity change, negative = inhibition, most hits filed as inhibitors; 5.9% of 310,000 active; AID 504832; also: potency is read from the fitted curve at half-maximal effect; % is scaled to controls: 0 for no effect and ±100 for the full control effect
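Luminescence readout; reporter = integrated firefly luciferase in P. falciparum. RBC culture at 2% hematocrit, 0.1% parasitemia final, 37 C/5% CO2; decreased signal taken as growth inhibition.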
HCV inhibitor = blocks hepatitis C virus; Huh7.5.1 HCVcc-Cre infection, luciferase reporter, 44 h; Potency, µM (series often up to 41.8 µM), inactives show top-dose activity change, negative = inhibition, usual class: inhibitors; 3.4% of 340,000 active; also: potency is read from the fitted curve at half-maximal effect; % is scaled to controls: 0 for no effect and ±100 for the full control effect
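Cells (1,000/well) were plated 4 h before compound, then infected with HCVcc-Cre virus (~0.5 moi). After 44 h further culture, infection was read as luciferase luminescence following a 15 min substrate incubation at room temperature.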
AMA1 RON2 block = disrupts binding of P. falciparum AMA1 to RON2; 0.2% of 360,000 active; AlphaScreen AMA1-biotinylated RON2 peptide binding; Potency, µM (titrated, usually from 58.2 µM), for inactives: at the top dose activity change, negative = inhibition, usual class: inhibitors;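 also: potency is read from the fitted curve at half-maximal effect; 0% = vehicle wells and -100% = peptide control; nearly all actives have a fitted effect of over 45% in size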
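AMA1 (3D7) with his tag at 25 nM final met compounds first, then biotinylated RON2 peptide at 25 nM; detection used donor plus acceptor beads, 10 µg/mL apiece, read by AlphaScreen after 30 min at room temperature.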
* = called active by the depositor; ? = inconclusive; . = not tested or not shown; ! = not active in a repeat; [ ] = another dose, or the depositor's remark. Most compounds without a hit are left out; they make up all but 21% or so of the library. Unless noted, calls follow the shape of the dose curve; as a rule, active = well fitted curve in the direction sought with a large enough effect; inconclusive = small, poorly fitted or top-dose-only effect, or another doubt; inactive = no such curve, though single readings can be large; an effect the other way counts as inactive or inconclusive.

SMILES	Shiga inhibitor	Pf growth 96h	CHX counter	Pf growth 48h	HCV inhibitor	AMA1 RON2 block
C=C[C@@H]1c2ccccc2N(S(=O)(=O)c2ccc(C)cc2)[C@H](c2ccccc2)C1(C#N)C#N	.	?	.	3.7µM*	-27%	-8%
CCC(=O)Nc1ccc(/C(C)=N/NC(=O)c2c(Br)c(C)nn2C)cc1	15	?	-2	5%	18%	-6%
CC(=O)NC(CC(=O)N1CCN(C(C)=O)CC1)c1ccccc1 (stereo not drawn)	-20	3%	6	14%	12%	-13%
Cc1cccc(C)c1NC(=O)C(c1ccc(-c2ccccc2)cc1)n1c(=O)c(-c2cc3ccccc3[nH]2)nc2ccccc21 (stereo not drawn)	.	.	.	.	.	20%
O=C(COC(=O)CCSc1ccccc1)NCc1ccccc1Cl	43	-21%	19*	13%	11%	18%
CCCCC1C2C(=O)N(c3ccccc3)C(=O)C2ON1c1ccccc1 (stereo not drawn)	9	-31%	-1	26%	11%	-1%
CC(=O)NC(c1ccc(F)c(F)c1)c1nc(-c2cc3ccccc3o2)cs1 (stereo not drawn)	.	.	.	.	.	1%
O=C(NCCN1CCOCC1)/C(=C/c1ccco1)NC(=O)c1ccccc1	-3	97%	0	-6%	16%	-12%
COc1ccc(Cc2nnc(Nc3ccccc3OC)[nH]c2=O)cc1	-10	-5%	-2	?	2.8µM*	-7%
CCCCCC1=C(C(=O)OC)C(C(=O)OCC)N(S(=O)(=O)C(F)(F)F)c2ccccc21 (stereo not drawn)	-4	.	-3	.	11µM*	16%
CCOCCOC(=O)c1[nH]c2c(c1C)C(=O)CC(c1ccc(OC)c(OC)c1)C2 (stereo not drawn)	-19	1.5µM*	-3	?	?	-6%
Cc1ccc(C(=O)N2CC(C)OC(C)C2)c(Cl)c1 (stereo not drawn)	63	3.7µM*	8	.	14%	3%
O=C(CSc1nc(-c2ccccc2)c(-c2ccccc2)[nH]1)Nc1ccc2c(c1)OCO2	24	?	15*	-3%	?	5%
Cc1cc(C)nc(-n2nc(C)cc2NC(=O)CN2CCCC2)n1	-8	?	11	?	-21%	46%
CC(=O)Nc1cccc(C)c1	.	?	.	31%	16%	-5%
Cc1cccc(NC(=O)c2cc(-c3cccnc3)nc3c(C)cccc23)n1	-8	4.7µM*	-2	11%	?	29%
COc1ccc2cc(/C=C/C(=O)N3CCN(CC(=O)N4CCCCCC4)CC3)ccc2c1	44*	?	37*	6.6µM*	?	7%
CCc1nnc(NS(=O)(=O)c2ccc(N/C=C\C(=O)c3ccc4ccccc4c3)cc2)s1	3	?	24*	-7%	9%	-8%
N/C(=N\c1nc2ccccc2o1)NC(=O)c1ccc([N+](=O)[O-])cc1	12	29%	-3	15%	?	82%
COCCN=C1N[C@@H](c2cccc(C(F)(F)F)c2)C(C(=O)OC)=C(C)N1Cc1ccccc1	-4	4.7µM*	0	?	39%	12%
C/C(CCC(C)C)=N\Nc1cc(C)c2ccccc2n1	2	17µM*	7	?	3%	-10%
COc1ccc(NS(=O)(=O)c2ccc(C(=O)N3CCN(Cc4ccccc4)CC3)cc2)cc1	34	?	6	?	11µM*	-12%
CSc1ncc(Cl)c(C(=O)Nc2cccc(Cl)c2)n1	3	?	5	-11%	-18%	4%
CCOC(=O)C1=C(COC(=O)c2ccc(OC)c(OC)c2OC)NC(=O)NC1C (stereo not drawn)	.	59%	.	38%	?	-2%
COCCN1Cc2cc3cc(C)ccc3nc2SC1=Nc1cccc(OC)c1	-1	1%	1	15µM*	-22%	41%
SMILES	Shiga inhibitor	Pf growth 96h	CHX counter	Pf growth 48h	HCV inhibitor	AMA1 RON2 block
FC(F)C(F)(F)C(F)(F)C(F)(F)c1cc(-c2ccccc2)n[nH]1	73	1%	22*	18%	-17%	3%
O=C(C[C@H]1C[C@H](C(=O)N2CCCCC2)[C@@]2(CCc3ccccc3)c3[nH]c4ccc(Cl)cc4c3CCN2C1=O)NCCN1CCOCC1	.	.	.	.	3%	-6%
COc1nc(NCC(C)C)nc(Oc2ccc(OCc3ccccc3)nn2)n1	-6	3%	1	0.37µM*	-9%	-11%
CC1(C(=O)NCc2ccccc2)CCC(=O)N1C1CCN(Cc2ccccc2)CC1 (stereo not drawn)	.	.	.	.	.	7%
CN1C(=O)C(=Cc2ccc(N3CCOCC3)o2)C(=O)N(C)C1=S	-7	?	-3	-11%	-9%	-7%
Cc1ccc(-c2c(C(=O)N(C)Cc3ccccc3)oc(=O)c3ccccc23)cc1	7	4.7µM*	4	?	0%	-18%
CC(=O)C1CCC2C3CCC4=CC(=O)CCC4(C)C3(F)C(O)CC12C (stereo not drawn)	.	.	.	.	-5%	-11%
CCNC(=O)C1(C)CCN1Cc1cc(-c2ccccc2)n(C)n1 (stereo not drawn)	.	.	.	.	.	17%
O=C1C2C3C=CC(C3)C2C(=O)N1c1ccc(-c2nc3ccccc3o2)cc1 (stereo not drawn)	110	3%	29*	165%	-22%	2%
CCn1nc(C)c(CN2CCC(n3nccc3NC(=O)c3ccc4c(c3)OCO4)CC2)c1C	-18	0%	-3	7%	13%	1%
O=C(Nc1ccc(-c2ccccc2)cc1)c1ccco1	-3	4.7µM*	2	-16%	6%	15%
O=C1OC(c2ccccc2)(N(Nc2ccccc2)c2ccccc2)c2ccccc21 (stereo not drawn)	.	.	.	.	.	-10%
CCOc1ccc(CN(C)C(=O)c2cccc(S(=O)(=O)N3CCCC3)c2)cc1OC	.	-29%	.	-27%	15%	-9%
O=C(NC(=S)Nc1cc(C(F)(F)F)ccc1Cl)c1ccccc1	17	?	-3	22%	9%	39%
COc1cc(OC)c(C(=O)Nc2cccc3ccccc23)cc1OC	.	-9%	21*	17%	-26%	-2%
CCC(=O)Nc1cccc(-c2cc3ccccc3oc2=O)c1	83*	26%	61*	100%	-3%	0%
COc1ccc(CCNC(=O)c2cccnc2Cl)cc1OC	.	.	.	.	0%	-1%
COc1ccc(NC(=O)COC(C)=O)cc1OC	-7	12%	-2	?	8%	3%
CC(C)NC(=S)Nc1ccc(Oc2ccccc2)cc1	29*	3%	15	-22%	-2%	-8%
